Screening results (PubChem)
DRD3 agonist = qHTS of D3 Dopamine Receptor Agonist: qHTS | D(3) dopamine receptor (Homo sapiens), P35462 | D3R DiscoveRx beta-arrestin cells, luminescence, 90 min | 0.58% of 410,000 active | max activation, %; in the data active means max activation above about 30%; further: 0% is about no effect
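Cells at 1500/well, incubated overnight, then treated with pinned compounds (dopamine as control) for 90 min at 37 degrees C. DiscoveRx reagent added for 30 - 60 minutes at room temperature; luminescence read.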
D1 antagonist = Antagonist of Human D 1 Dopamine Receptor: qHTS; AID 504652, 2011; HEK293 TREx D1 cells, calcium flux, dopamine EC80; active compounds read low; activity change, negative = inhibition, % at 10 µM; 3.2% of 360,000 active; D(1A) dopamine receptor (Homo sapiens), P21728; in the data active means activity change below about -30%; further: on the % scale 0 is the no-effect control and ±100 the full control effect
Target sequence (P21728 whole entry, looked up): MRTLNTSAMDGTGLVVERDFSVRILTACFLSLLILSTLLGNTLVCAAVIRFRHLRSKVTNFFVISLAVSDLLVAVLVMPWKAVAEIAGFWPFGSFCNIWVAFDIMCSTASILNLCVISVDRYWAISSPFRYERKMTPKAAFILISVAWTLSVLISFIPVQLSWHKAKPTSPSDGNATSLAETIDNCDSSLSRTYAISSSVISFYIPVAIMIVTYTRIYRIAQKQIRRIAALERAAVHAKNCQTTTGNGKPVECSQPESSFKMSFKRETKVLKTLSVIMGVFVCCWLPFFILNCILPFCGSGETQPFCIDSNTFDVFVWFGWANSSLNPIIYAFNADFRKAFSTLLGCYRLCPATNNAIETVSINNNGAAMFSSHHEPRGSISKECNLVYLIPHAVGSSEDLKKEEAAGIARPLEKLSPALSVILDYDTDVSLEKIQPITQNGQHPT
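Antagonism measured as reduced calcium response to an EC80 dopamine addition following 180 s compound pre-read; cells were inducible HEK293 Trex D1 plated overnight at 30 C, read kinetically at 1 cycle/sec.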
ERG Ets-DNA blk = qHTS for Small Molecule Inhibitors of the ERG Ets/DNA interaction; Transcriptional regulator ERG (Homo sapiens), P11308; fluorescence polarization, His-ERG Ets domain / labelled DNA; Potency, µM (series often up to 76.9 µM), for the others: at the highest dose FP activity, negative = inhibition, most hits filed as inhibitors; 0.028% of 370,000 active; AID 624246, 2012; active means well fitted inhibition curve with a large enough effect in the polarisation, with a control signal flat; inconclusive means small, poorly fitted or top-dose-only effect, or effect the other way, or a change in a side signal; inactive means no such curve, though single readings can be large or run the other way; the % refers to the polarisation;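 further: polarization taken with two DNA probes labelled with fluorescein and Texas red; potency means the concentration at half of the fitted maximal effect; % of control where 0% means no effect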
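His-tagged ERG Ets domain (1 uM in the protein solution; 300mM KCl, 50mM Tris-HCl, 1mM EDTA, 1mM DTT, pH 7.5) received compound, then a probe mix of 5 nM fluorescein-DNA and 100nM Texas-615-DNA. Fluorescence polarization was read for both dyes.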
D1 agonist = Allosteric Agonists of the Human D1 Dopamine Receptor: qHTS | D(1A) dopamine receptor (Homo sapiens), P21728 | HEK293 T-REx D1 cells, calcium flux, agonist mode | activation, % at 2 µM | 1% of 360,000 active | AID 504660, 2011; in the data active means activation above about 30%; further: 0% is about no effect
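Inducible HEK293 T-REx D1 cells, force-coupled to calcium signalling, were plated at 4000 cells/well with tetracycline and held overnight at 30 C. After no-wash calcium dye loading, compound-evoked calcium rise over 180 s flagged agonists.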
D3 antag = qHTS of D3 Dopamine Receptor Antagonist: qHTS; AID 652054, 2013; D(3) dopamine receptor (Homo sapiens), P35462; D3R cells, DiscoveRx beta-arrestin luminescence, antagonist mode; active compounds read low; max response, negative = inhibition, %; 2.5% of 360,000 active; in the data active means max response below about -50%; inconclusive means no clear call, values can overlap the other calls; further: on the % scale 0 is the no-effect control and ±100 the full control effect
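Cells plated overnight at 1500 cells/well, then exposed to library compounds with dopamine controls for 90 minutes at 37 degrees C. DiscoveRx reagent added for 30–60 minutes at room temperature; luminescence read, quantitative HTS format.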
D1 PAM = Potentiators of Human D1 Dopamine Receptor: qHTS; D(1A) dopamine receptor (Homo sapiens), P21728; HEK293 TREx D1 cells, calcium flux, dopamine EC20 potentiation; potentiation, % at 10 µM; 0.036% of 360,000 active; AID 504651, 2011; in the data active means potentiation above about 30%; further: 0% is about no effect
An asterisk follows results filed as active; ? = inconclusive; . = no result shown. Compounds with a hit are over-represented: about 6.1% of the library has one in this group of screens.

SMILES	DRD3 agonist	D1 antagonist	ERG Ets-DNA blk	D1 agonist	D3 antag	D1 PAM
Cc1ccc(NC(=O)C(c2ccc(Cl)cc2)N2CCCCC2)cc1 (stereo not drawn)	-7.0	1.0	6.1%	0.3	5.7	-6.0
COc1ccc(CCNc2ncnc3sc(C)cc23)cc1OC	7.3	-8.4	3.7%	21.9	20.4	-2.9
CC1CC1C(=O)Nc1cc(S(=O)(=O)N2CCOCC2)ccc1N1CCCC1 (stereo not drawn)	6.7	9.9	-0.2%	4.0	3.8	-2.2
CCc1nc(SCC#N)c(C#N)cc1C	.	-34.4*	.	-0.4	.	-5.1
Cc1ccc(S(=O)(=O)CCC(=O)OCC(=O)c2ccc(C)c(C)c2)cc1	6.1	-30.6*	-12.0%	10.6	0.9	-10.3
COc1cc(/C=C/C(=O)O)cc(S(=O)(=O)Nc2ccccc2Oc2ccccc2)c1OC	3.8	-5.5	-6.0%	1.4	11.9	3.4
COc1cccc(C(=O)NC2CC3CCC(C2)N3Cc2ccccc2)c1 (stereo not drawn)	-3.3	-49.0*	-7.6%	7.4	-107.7*	0.1
NC(=O)NC(c1ccccc1)c1ccccc1	13.2	.	.	184.7*	-8.9	34.8*
COC(=O)[C@@H](NC(=O)NC1CCN(Cc2ccccc2)CC1)C(C)C	-17.8	-16.7	0.0%	7.0	-52.8*	-1.9
O=C(NN=C1CCCCCC1)c1c[nH]c2ccccc12	-43.4	-45.6*	5.8%	-0.6	?	-11.4
Cc1ccc(NC(=O)CC2CCCC2)c(Br)c1	19.3	-19.8	-16.1%	3.9	20.2	-5.2
O=C1CC(=C(c2ccccc2)c2ccccc2)C(=O)N1CCCCN1CCN(c2cccc(Cl)c2)CC1	23.4	-12.1	11.7%	1.3	-51.5*	-3.8
O=c1n(CCCN2CCN(c3cccc(Cl)c3)CC2)nc2ccccn12	-71.7	6.9	16.7%	0.5	-92.6*	-4.9
O=C(N[C@@H](Cc1ccccc1)C(=O)CCl)OCc1ccccc1	-65.5	-23.4	9.3%	-1.4	-94.5*	-5.7
COc1ccccc1NS(=O)(=O)c1cc(NC(=O)c2cccs2)ccc1N1CCOCC1	-2.8	-30.1*	-4.3%	3.1	21.5	2.5
Cc1cccc(NS(=O)(=O)c2ccc3c(c2)CCN3C(=O)C2CCC2)c1	3.1	-25.0	-9.5%	8.6	.	-0.5
O=[N+]([O-])c1ccc(CN2CCN(c3ccc([N+](=O)[O-])cc3)CC2)cc1	-2.3	-3.2	-3.8%	7.2	-1.5	-3.0
CC1CCN(CCCCOc2cccc(C(C)C)c2)CC1	-20.1	-5.9	-5.8%	8.5	-107.7*	1.1
CCS(=O)(=O)c1nc(S(=O)(=O)c2ccc(Cl)cc2)c(N2CCN(C)CC2)s1	-19.5	39.7	-2.8%	2.0	-74.6*	-1.6
O=C(NCCO)c1nc2ccccc2s1	1.2	3.9	-1.6%	0.0	5.8	-0.5
CCC(C)NCCCOc1ccc(Cl)cc1C(C)(C)C (stereo not drawn)	-11.2	21.5	-8.5%	2.3	-68.9*	-3.1
CCCc1c(-c2cccc(Cl)c2)ncn1Cc1cccc(-c2ccccc2)c1	51.7*	.	.	.	-18.9	.
Oc1cc2c(cc1CN1CCN(c3ncccn3)CC1)OCO2	42.1*	3.0	-9.7%	3.0	-14.7	-4.8
OCCCn1c(C2CCCN2c2nc(-c3ccc(F)cc3)cs2)nc2cc(Cl)c(Cl)cc21 (stereo not drawn)	-44.4	.	-11.5%	.	-55.7*	.
Cc1nn(CCOc2cccc(Cl)c2)c(C)c1[N+](=O)[O-]	-14.5	-27.5	-3.1%	5.6	-63.7*	-0.7
SMILES	DRD3 agonist	D1 antagonist	ERG Ets-DNA blk	D1 agonist	D3 antag	D1 PAM
CCOC(=O)c1ccc(Nc2nc(=O)c3cccnc3s2)cc1	3.4	12.1	2.5%	-0.5	-69.7*	2.7
CCOC(=O)C1=C(CC)OC(N)=C(C#N)C1c1cccs1 (stereo not drawn)	1.2	10.2	.	0.5	8.2	14.4
O=C(C1CCN(S(=O)(=O)c2cccc3nsnc23)CC1)N1CCn2c1nc1ccccc12	-22.3	.	-3.2%	.	-101.1*	.
COc1ccc(N2CCN(C(=O)C(=O)c3cn(CC(=O)N4CCOCC4)c4ccccc34)CC2)cc1	5.0	2.8	-10.9%	2.1	0.0	-7.0
CC1=C(C)/C(=N\OS(=O)(=O)c2ccccc2)C=CC1=O	-5.3	0.8	0.8%	2.6	-88.8*	-3.7
FC(F)(F)c1cccc(N2CCN(Cc3cccnc3)CC2)c1	-9.4	2.3	-9.8%	1.6	-73.7*	0.1
CCCCS(=O)(=O)N1CCCC(C(=O)Oc2ccccc2)C1 (stereo not drawn)	5.2	-22.9	-4.6%	-2.9	11.1	1.0
COc1ccc(N=C2C(=O)N3c4c(cccc42)C(C)=CC3(C)C)cc1	-27.6	4.1	0.8%	2.6	-50.2*	-4.5
Cc1cc(NC(=O)c2cccs2)no1	-12.0	2.9	8.8%	1.5	-13.9	1.0
COc1ccc(N2CC(NC(=O)COc3ccccc3)CC2=O)cc1OC (stereo not drawn)	8.3	.	-3.8%	4.6	.	-0.8
COc1cccc(C(=O)NC2CC3CCCC(C2)N3CC(=O)Nc2ccccc2C(F)(F)F)c1 (stereo not drawn)	-10.7	-3.2	-1.6%	4.1	-14.7	1.9
CCOc1ccc(NC(=O)C2CCN(C(=O)NCc3ccccc3)CC2)cc1	-2.7	-2.5	1.6%	-0.2	?	-8.3
O=C1[C@H]2CCCC[C@H]2C(=O)N1CCCCN1CCN(c2nsc3ccccc23)CC1	-57.4	.	4.5%	.	-116.0*	.
COc1ccc(Cl)cc1NS(=O)(=O)c1cccc(C(=O)NC2CCN(Cc3ccccc3)CC2)c1	-25.2	.	-11.1%	.	-103.6*	.
CSCCC(NC(=O)COc1ccccc1)C(=O)N1CCCCC1 (stereo not drawn)	-4.1	2.6	-7.2%	0.0	-12.9	-3.0
Cc1ccccc1C(=O)Nc1sc2c(c1C(=O)N1CCCCC1)CCC(C(C)(C)C)C2 (stereo not drawn)	0.2	-7.7	-7.7%	-0.7	.	-0.3
O=C(CS(=O)(=O)Cc1ccccc1)N1CCN(C(=O)c2ccco2)CC1	6.4	9.8	-10.7%	0.8	32.7	-7.4
O=C(c1cccnc1)N1CCN(CCCc2ccccc2)CC1	51.6*	-6.0	.	1.7	5.4	-2.7
